According to PubChem BioAssay (NCATS):
Records with an inconclusive call do not appear. A call without a number means that no potency is given here. The source made the active and inactive calls. Unless noted, calls come from the whole dose curve; as a rule, active = well fitted curve in the direction sought with a large enough effect; inconclusive = small, poorly fitted or top-dose-only effect, or another doubt; inactive = no such curve, though single readings can be large; an effect the other way counts as inactive or inconclusive.

How the values were obtained:
[1] = Cytometric Cell-Based qHTS for Inhibitors of the mTORC1 Signaling Pathway in MEF (Tsc2-/-, p53-/-) Cells (AID 2660);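 note: Tsc2 and p53 null MEFs carrying empty vector with compound for 24 h; percent of cells above a phospho-rpS6 to PI ratio cutoff in each well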
Method in brief: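 Immunofluorescence qHTS of rpS6 Ser235/236 phosphorylation: MEFs (Tsc2-/-, p53-/-) treated 24 h, 37 C, in DMEM + 10% FBS. Alexa-488 signal normalized to PI count, referenced to rapamycin (7.5 nM) and DMSO; PI cell number recorded for viability.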

[2] = High Content Imaging Cell-Based qHTS for Inhibitors of the mTORC1 Signaling Pathway in MEF (Tsc2-/-, p53-/-) Cells (AID 2666); conditions: at 38.3 µM (top of the series);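 note: percent of cells scored positive for phospho-rpS6 Ser235/236 immunostaining by imaging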
Method in brief: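 Inhibition of rpS6 phosphorylation is measured by immunofluorescence imaging in empty-vector Tsc2-/-, p53-/- mouse embryonic fibroblasts after 24 hrs compound exposure at 37 degree Celsius. Results are reported as % positive cells per well.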

[3] = High Content Imaging Cell-Based qHTS for Inhibitors of the mTORC1 Signaling Pathway in MEF Cells (AID 2667);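 note: Tsc2-/- p53-/- MEFs stably re-expressing wild-type Tsc2 exposed 24 h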
Method in brief: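 Fixed-cell imaging of phospho-S6 (Ser235/236, Alexa-488) after 24 hrs of compound treatment at 37 degree Celsius. Signal was normalized to Hoechst, and thresholds from the highest and lowest wells split cells into % active versus % non-active.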

[4] = Cytometry Cell-Based qHTS for Inhibitors of the mTORC1 Signaling Pathway in MEF cells (AID 2668);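 note: Tsc2-/- p53-/- mouse embryonic fibroblasts stably re-expressing wild-type Tsc2; percent cells positive for phospho-rpS6 Ser235/236 relative to propidium iodide stain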
Method in brief: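 WT MEFs (Tsc2-/-, p53-/- stably re-expressing WT Tsc2) in DMEM + 10% FBS received compounds 24 hrs after plating, for 24 hrs at 37 degree Celsius. Fixed cells stained with Alexa-488 anti-phospho-rpS6 Ser235/236 and propidium iodide; laser-scanning cytometry read-out.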

[5] = biological target: DNA polymerase III PolC-type (Bacillus subtilis (strain 168)) (UniProt P13267); test: qHTS Validation Assay for the Inhibitors of DNA Replication in Gram-Positive Bacteria (AID 485295);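 note: PicoGreen fluorescence of double-stranded DNA made on primed circular M13 template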
Method in brief: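 Reconstituted B. subtilis holoenzyme (Pol III, beta clamp, SSB, primase) was preincubated with compound at room temperature, then given single-stranded circular M13Gori plus dNTPs and NTPs. EDTA-containing PicoGreen stopped the reaction, and dsDNA product was read by fluorescence.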

[6] = biological target: Tumor susceptibility gene 101 protein (Homo sapiens) (UniProt Q99816); test: qHTS Validation Assay for Iinhibitors of HIV-1 Budding by Blocking the Interaction of PTAP/TSG101 (AID 485342; calls by dose curve)
Method in brief: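 Tsg101 binding domain (10 uM final) in pH 7.5 HEPES/NaCl/Tween 20/EDTA/TCEP buffer was mixed with pin-transferred compounds, then FITC-labeled PTAP peptide (50 nM final) was added; after 20 min at r.t., fluorescence polarization was read.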

[7] = biological target: ATP-dependent 6-phosphofructokinase (Trypanosoma brucei brucei) (UniProt O15648); test: qHTS Validation Assay to Find Inhibitors of T. brucei phosphofructokinase (AID 485368)
Chain of ATP-dependent 6-phosphofructokinase (Trypanosoma brucei brucei) (O15648 whole entry, looked up): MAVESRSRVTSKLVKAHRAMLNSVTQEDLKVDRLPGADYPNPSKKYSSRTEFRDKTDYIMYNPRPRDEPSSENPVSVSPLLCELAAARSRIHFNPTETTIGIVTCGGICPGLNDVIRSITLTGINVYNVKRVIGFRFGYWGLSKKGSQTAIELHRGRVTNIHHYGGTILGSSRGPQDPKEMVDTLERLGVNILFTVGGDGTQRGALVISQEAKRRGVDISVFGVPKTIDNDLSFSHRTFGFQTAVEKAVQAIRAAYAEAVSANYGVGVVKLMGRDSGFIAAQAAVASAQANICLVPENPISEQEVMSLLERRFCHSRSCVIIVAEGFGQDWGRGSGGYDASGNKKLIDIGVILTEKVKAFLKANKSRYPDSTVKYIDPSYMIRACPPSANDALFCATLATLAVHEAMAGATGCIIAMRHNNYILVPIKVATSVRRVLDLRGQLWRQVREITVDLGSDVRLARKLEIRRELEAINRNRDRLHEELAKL
Method in brief: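 ADP-Glo luminescence, two-step: residual ATP depleted, then ADP converted to ATP for luciferase. Enzyme 1.25 nM, F6P 0.5 mM, ATP 0.1 mM, pH 8.0 TEA buffer, 45 min RT. Curves fitted and classed by quality and efficacy.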

[8] = biological target: Thioredoxin reductase 1, cytoplasmic (Rattus norvegicus) (UniProt O89049); test: qHTS Assay for Substrates of Mammalian Selenoprotein Thioredoxin Reductase 1 (TrxR1) (AID 488772);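 note: a drop in NADPH fluorescence below the no-compound background marks a TrxR1 substrate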
Chain of Thioredoxin reductase 1, cytoplasmic (Rattus norvegicus) (O89049 whole entry, looked up): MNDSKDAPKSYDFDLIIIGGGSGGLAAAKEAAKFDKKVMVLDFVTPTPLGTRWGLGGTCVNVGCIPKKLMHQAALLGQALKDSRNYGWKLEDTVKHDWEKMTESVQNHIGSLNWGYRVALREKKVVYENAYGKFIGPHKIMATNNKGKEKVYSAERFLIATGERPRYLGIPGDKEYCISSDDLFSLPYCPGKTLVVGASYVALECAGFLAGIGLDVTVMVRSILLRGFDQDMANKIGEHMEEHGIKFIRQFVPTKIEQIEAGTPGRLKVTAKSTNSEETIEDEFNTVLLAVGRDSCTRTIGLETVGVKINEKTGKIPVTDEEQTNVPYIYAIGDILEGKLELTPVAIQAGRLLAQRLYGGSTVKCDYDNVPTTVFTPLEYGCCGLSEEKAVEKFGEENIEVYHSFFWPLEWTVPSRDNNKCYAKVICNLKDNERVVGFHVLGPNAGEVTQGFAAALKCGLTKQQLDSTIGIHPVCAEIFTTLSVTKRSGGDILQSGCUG
Method in brief: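 In this dual-purpose format, potential substrates are identified from the first fluorescence read after selenite addition, not from the 8-minute delta. Rat enzyme is preincubated with NADPH and then with compound at ~22 deg C.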

[9] = biological target: Thioredoxin reductase 1, cytoplasmic (Rattus norvegicus) (UniProt O89049); test: qHTS Assay for Inhibitors of Mammalian Selenoprotein Thioredoxin Reductase 1 (TrxR1) (AID 488773); conditions: Potency: inhibition;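 note: drop in NADPH fluorescence over an 8 min run after selenite addition; nearly all actives have a fitted effect of over 40% in size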
Method in brief: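 Inhibition is scored from the loss of NADPH fluorescence between first and last reads of an 8-min kinetic run. Selenite (400 uM) was the substrate, added after 15 min compound preincubation at room temperature.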

[10] = biological target: Flap endonuclease 1 (Homo sapiens) (UniProt P39748); test: qHTS Validation Assay for the Inhibitors of Human Flap endonuclease 1 (FEN1) (AID 488816)
Method in brief: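 Steps: add FEN1 (10 nM reagent) or buffer only; pin compounds; hold 15 min at room temperature; start with substrate, 50 nM final; read at 0 and 15 min; correct, normalize and fit a four-parameter Hill curve.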

[11] = biological target: M-phase phosphoprotein 8 (Homo sapiens) (UniProt Q99549); test: qHTS Validation Assay for Inhibitors for MPP8 Chromodomain Interactions with Methylated Histone Tails (AID 488949);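 note: AlphaScreen signal from MPP8 chromodomain bound to biotinylated H3K9me3 peptide; top concentration of the series differs between compounds; nearly all actives have a fitted effect of over 55% in size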
Chain of M-phase phosphoprotein 8 (Homo sapiens) (Q99549 whole entry, looked up): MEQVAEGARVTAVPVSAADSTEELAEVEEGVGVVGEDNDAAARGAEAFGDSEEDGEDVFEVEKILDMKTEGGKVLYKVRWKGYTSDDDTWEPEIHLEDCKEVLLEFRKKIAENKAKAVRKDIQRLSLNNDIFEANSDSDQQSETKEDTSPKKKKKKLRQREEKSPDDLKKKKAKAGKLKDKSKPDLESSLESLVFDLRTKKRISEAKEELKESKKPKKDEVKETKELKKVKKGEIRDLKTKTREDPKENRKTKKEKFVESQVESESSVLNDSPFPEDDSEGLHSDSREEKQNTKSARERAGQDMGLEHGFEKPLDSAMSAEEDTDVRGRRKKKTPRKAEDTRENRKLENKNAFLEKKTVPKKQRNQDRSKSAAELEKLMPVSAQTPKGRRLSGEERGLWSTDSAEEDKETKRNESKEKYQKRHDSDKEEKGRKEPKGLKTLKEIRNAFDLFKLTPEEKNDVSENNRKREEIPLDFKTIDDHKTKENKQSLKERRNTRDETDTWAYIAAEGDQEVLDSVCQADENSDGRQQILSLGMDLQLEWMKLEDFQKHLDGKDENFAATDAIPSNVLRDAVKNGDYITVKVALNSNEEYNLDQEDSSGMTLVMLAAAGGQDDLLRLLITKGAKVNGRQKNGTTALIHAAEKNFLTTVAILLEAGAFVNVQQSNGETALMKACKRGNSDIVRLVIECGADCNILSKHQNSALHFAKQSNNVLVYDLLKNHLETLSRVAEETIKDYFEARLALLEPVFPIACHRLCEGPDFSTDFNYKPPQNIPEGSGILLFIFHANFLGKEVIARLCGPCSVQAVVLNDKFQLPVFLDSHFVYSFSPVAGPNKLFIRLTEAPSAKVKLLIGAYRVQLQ
Method in brief: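 MPP8 (50 nM) was preincubated with biotinylated H3(1-18)K9me3 peptide (50 nM) in PBS pH 7.4, 0.01% Tween-20 for 30 min at room temperature, then with compounds for 30 min; binding was detected by AlphaScreen.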

[12] = biological target: Methanococcus maripaludis chaperonin (MmCpn) (UniProt Q6LX38); test: High-Throughput Screening for Modulators of Cytosolic Chaperonin Activity: MmCpn Primary Screen (AID 488978);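 note: 50 nM MmCpn enzyme hydrolysing 30 µM ATP at 37 °C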
Chain of Methanococcus maripaludis chaperonin (MmCpn) (Q6LX38 1-543): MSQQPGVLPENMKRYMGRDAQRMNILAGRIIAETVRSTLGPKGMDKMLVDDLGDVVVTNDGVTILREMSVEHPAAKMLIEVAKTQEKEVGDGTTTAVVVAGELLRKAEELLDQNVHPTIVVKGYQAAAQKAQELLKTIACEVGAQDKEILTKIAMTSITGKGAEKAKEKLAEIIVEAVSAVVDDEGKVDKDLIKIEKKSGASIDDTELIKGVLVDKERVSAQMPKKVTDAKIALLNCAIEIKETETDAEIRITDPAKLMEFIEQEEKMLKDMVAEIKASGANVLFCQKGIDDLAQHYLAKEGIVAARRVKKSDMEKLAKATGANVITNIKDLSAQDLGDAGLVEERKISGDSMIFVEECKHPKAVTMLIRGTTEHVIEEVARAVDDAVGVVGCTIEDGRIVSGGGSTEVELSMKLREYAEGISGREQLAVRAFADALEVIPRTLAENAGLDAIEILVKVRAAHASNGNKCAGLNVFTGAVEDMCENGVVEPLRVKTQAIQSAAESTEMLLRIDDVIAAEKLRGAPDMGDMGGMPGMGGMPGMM
Method in brief: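 MmCpn (50 nM final) was preincubated with compound 5 min at RT, then 30 uM ATP (final) was added and the reaction ran 10 min at 37C. ADP produced was detected by Transcreener HTRF (ex 320 nm; em 590/665 nm).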

[13] = biological target: D(1A) dopamine receptor (Homo sapiens) (UniProt P21728); test: HTS Assay for Allosteric Agonists of the Human D1 Dopamine Receptor: Primary Screen for Agonists (AID 488981)
Chain of D(1A) dopamine receptor (Homo sapiens) (P21728 whole entry, looked up): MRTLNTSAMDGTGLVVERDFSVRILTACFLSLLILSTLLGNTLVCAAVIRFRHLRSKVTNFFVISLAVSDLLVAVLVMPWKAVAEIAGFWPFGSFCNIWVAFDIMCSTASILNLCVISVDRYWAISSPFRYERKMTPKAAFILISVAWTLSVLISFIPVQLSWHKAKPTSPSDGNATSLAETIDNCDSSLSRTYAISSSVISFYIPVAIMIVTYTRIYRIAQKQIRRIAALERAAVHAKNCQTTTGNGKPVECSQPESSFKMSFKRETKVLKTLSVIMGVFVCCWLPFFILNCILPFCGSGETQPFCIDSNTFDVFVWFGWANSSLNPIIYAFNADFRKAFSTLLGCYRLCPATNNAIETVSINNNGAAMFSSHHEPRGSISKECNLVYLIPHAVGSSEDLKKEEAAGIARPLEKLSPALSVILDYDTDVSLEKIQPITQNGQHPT
Method in brief: (§1)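 Tetracycline-induced HEK293 T-REx cells force-coupled to calcium signalling were incubated overnight at 30 C and dye-loaded at room temperature. Calcium flux over 180 s after compound addition flagged agonists; a further 180 s read after EC20 dopamine flagged potentiators.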

[14] = biological target: D(1A) dopamine receptor (Homo sapiens) (UniProt P21728); test: HTS Assay for Allosteric Agonists of the Human D1 Dopamine Receptor: Primary Screen for Potentiators (AID 488982)
Method in brief: as §1

[15] = biological target: D(1A) dopamine receptor (Homo sapiens) (UniProt P21728); test: HTS Assay for Allosteric Agonists of the Human D1 Dopamine Receptor: Primary Screen for Antagonists (AID 488983);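 note: calcium flux response to an EC80 dopamine challenge measured with no-wash dye; nearly all actives have a fitted effect of over 65% in size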
Method in brief: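 In this primary screen, compounds are applied to calcium-dye-loaded HEK293 T-REx cells with force-coupled D1 expression induced overnight at 30 C. An EC80 of dopamine follows the 180 s compound phase, and calcium is monitored for a further 180 s.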

[16] = Nrf2 qHTS screen for inhibitors: Validation (AID 493153; active = well fitted inhibition curve with a large enough effect in the main read-out, with a control signal flat, not every such curve was filed as active); conditions: viability change: measured here: cytotoxicity max response
Method in brief: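 In this counterscreened reporter format, each well gives two signals: CellTiter-Fluor fluorescence for cytotoxicity and ARE-luciferase luminescence for Nrf2 function. A549 ARE_Fluc cells in 5% FBS OPTI-MEM were exposed to compound titrations for 18-24 h.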

[17] = biological target: Peptidyl-prolyl cis-trans isomerase NIMA-interacting 1 (Homo sapiens) (UniProt Q13526); test: qHTS Validation Assay to Find Inhibitors of Pin1 (AID 504536; active = well fitted inhibition curve with a large enough effect in the polarisation, with a control signal flat, not every such curve was filed as active; the % refers to the polarisation)
Chain of Peptidyl-prolyl cis-trans isomerase NIMA-interacting 1 (Homo sapiens) (Q13526 whole entry, looked up): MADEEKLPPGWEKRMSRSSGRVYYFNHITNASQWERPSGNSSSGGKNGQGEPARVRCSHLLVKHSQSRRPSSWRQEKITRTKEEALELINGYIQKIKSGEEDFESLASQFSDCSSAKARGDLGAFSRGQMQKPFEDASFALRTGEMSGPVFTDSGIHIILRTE
Method in brief: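 Fluorescence polarization competition: compounds (titration) displace HiFluor-488-labeled Pin1-1b peptide from Pin1 (0.3 uM final) in pH 7.5 HEPES buffer with DTT, 10 min at room temperature; %Activity normalized to no-enzyme wells, curves fitted.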

[18] = biological target: Phosphoglycerate kinase, glycosomal (Trypanosoma brucei brucei) (UniProt P07378); test: qHTS Validation Assay to Find Inhibitors of Phosphoglycerate Kinase (AID 504547)
Chain of Phosphoglycerate kinase, glycosomal (Trypanosoma brucei brucei) (P07378 whole entry, looked up): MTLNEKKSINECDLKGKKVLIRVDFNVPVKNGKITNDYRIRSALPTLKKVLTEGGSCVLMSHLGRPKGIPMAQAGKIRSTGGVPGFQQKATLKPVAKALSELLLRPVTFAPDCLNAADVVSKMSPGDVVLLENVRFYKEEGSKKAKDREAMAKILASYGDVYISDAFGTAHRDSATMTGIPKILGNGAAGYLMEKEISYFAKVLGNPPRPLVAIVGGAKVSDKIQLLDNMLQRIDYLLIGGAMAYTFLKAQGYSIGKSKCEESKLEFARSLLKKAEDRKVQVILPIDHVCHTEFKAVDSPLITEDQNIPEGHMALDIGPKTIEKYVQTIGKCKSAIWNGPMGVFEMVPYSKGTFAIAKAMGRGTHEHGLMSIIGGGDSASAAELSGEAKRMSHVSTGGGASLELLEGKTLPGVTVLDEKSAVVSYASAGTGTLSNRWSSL
Method in brief: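 In TEA buffer (100mM, pH 7.6) containing 5mM MgCl2 and 0.01% Tween-20, the GAPDH-coupled PGK reaction proceeded for 60 minutes at room temperature before a single luminescence reading using Kinase-Glo Plus.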

[19] = biological target: phosphoglycerate mutase (Leishmania major) (UniProt Q4Q090); test: qHTS Validation Assay to Find Inhibitors of Phosphoglycerate Mutase (AID 504548);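 note: end-point luminescence from Kinase-GloPlus after the PGAM reaction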
Chain of phosphoglycerate mutase (Leishmania major) (Q4Q090 1-553): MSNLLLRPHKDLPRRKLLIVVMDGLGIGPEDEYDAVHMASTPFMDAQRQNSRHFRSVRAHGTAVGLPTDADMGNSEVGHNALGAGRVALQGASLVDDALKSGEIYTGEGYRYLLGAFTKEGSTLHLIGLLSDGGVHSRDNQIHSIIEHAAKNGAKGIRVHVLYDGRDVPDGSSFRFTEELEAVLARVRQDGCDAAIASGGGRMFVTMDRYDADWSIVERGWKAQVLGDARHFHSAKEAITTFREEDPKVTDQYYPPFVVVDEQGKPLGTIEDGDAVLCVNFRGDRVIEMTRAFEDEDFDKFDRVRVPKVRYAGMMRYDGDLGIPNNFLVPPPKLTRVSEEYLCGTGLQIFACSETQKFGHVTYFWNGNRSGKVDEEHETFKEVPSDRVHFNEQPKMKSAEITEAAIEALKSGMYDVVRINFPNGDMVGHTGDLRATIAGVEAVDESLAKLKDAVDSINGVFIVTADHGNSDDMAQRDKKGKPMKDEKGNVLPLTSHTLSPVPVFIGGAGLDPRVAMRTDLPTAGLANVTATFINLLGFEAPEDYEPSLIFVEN
Method in brief: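 L. major PGAM (1.25nM final) was added to substrate buffer and pinned compound, incubated 45 minutes at room temperature, then Kinase-GloPlus added; luminescence read after 10 minutes. Buffer: 100 mM TEA pH 7.6, 5 mM MgCl2, 0.01% Tween-20.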

[20] = biological target: Ubiquitin carboxyl-terminal hydrolase 1 (Homo sapiens) (UniProt O94782); test: Inhibitors of USP1/UAF1: Pilot qHTS (AID 504865);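 note: rhodamine fluorescence freed from ubiquitin-rhodamine substrate followed over time; top concentration of the series differs between compounds; nearly all actives have a fitted effect of over 35% in size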
Chain of Ubiquitin carboxyl-terminal hydrolase 1 (Homo sapiens) (O94782 whole entry, looked up): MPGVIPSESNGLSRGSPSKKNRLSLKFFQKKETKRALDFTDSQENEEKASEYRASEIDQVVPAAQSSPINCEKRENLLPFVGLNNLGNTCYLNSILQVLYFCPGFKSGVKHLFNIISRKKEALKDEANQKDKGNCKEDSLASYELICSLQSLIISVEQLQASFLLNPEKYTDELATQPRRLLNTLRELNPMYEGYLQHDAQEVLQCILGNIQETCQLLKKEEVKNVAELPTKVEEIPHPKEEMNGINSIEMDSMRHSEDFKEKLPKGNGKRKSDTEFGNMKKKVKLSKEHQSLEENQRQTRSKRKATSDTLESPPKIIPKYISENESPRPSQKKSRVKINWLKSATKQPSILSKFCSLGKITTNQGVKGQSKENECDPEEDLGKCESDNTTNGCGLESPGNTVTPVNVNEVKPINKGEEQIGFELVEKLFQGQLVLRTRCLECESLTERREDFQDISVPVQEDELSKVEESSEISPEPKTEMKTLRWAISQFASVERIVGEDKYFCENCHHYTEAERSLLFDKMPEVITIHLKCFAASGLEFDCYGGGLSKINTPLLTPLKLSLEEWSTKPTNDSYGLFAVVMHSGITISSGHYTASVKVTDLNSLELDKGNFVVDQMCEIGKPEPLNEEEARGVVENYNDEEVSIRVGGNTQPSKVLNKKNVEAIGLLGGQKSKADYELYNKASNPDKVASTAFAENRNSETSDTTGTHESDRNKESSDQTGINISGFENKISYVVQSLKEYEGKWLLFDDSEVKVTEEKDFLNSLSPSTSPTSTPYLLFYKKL
Method in brief: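 USP1/UAF1 complex (1nM) preincubated with compound 15 min at room temperature, then Ub-Rho substrate (150nM final) added. Fluorescence read kinetically at 480/540 nm, 6 reads every 60 seconds. Buffer: 50mM HEPES pH 7.8, 0.5mM EDTA, 0.1 mg/ml BSA, 1mM TCEP, 0.01% Tween-20.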

[21] = qHTS for Inhibitors of ATXN expression: Validation of Cytotoxic Assay (AID 588349)
Method in brief: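 Toxicity of test compounds toward HEK293 cells is scored from cellular ATP content measured by CellTiter Glo. Cells receive titrated doses and incubate 72 hr at 37 degrees C beforehand.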

[22] = qHTS for Inhibitors of ATXN expression: Validation (AID 588378); note: nearly all actives have a fitted effect of over 75% in size
Method in brief: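 Luminescence from an ATXN2-FFLuc reporter in HEK293 cells served as read-out after 24 h compound treatment at 37 degrees C; CellTiter-Fluor fluorescence was recorded first to assess viability.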

[23] = biological target: Glutaminase kidney isoform, mitochondrial (Homo sapiens) (UniProt O94925); test: qHTS for Inhibitors of Glutaminase (GLS): LOPAC Validation (AID 624146);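 note: glutamate product detected by oxidase and peroxidase coupled Amplex red fluorescence gain; nearly all actives have a fitted effect of over 60% in size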
Method in brief: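 Glutamate formation by hKGA was monitored fluorometrically using coupled glutamate oxidase, HRP and Amplex Red. Substrate was added as 1 mM L-glutamine solution; incubation was 30 min at RT after an initial read.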

[24] = qHTS of Trypanosoma Brucei Inhibitors: LOPAC Validation (AID 624147)
Method in brief: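 Luminescent Kinase-Glo Plus end-point after 45 min room-temperature reaction of T. brucei pyruvate kinase started with 130 uM ADP (final). Buffer TEA 50 mM pH 7.2 with KCl, MgCl2, BSA, Tween-20; titration-based qHTS with fitted concentration-effect curves.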

[25] = biological target: Glucagon-like peptide 1 receptor (Homo sapiens) (UniProt P43220); test: qHTS of GLP-1 Receptor Agonists: LOPAC Validation (AID 624148);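 note: higher luminescence signal means agonism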
Method in brief: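 HEK293 cells stably co-expressing a cAMP-responsive luciferase reporter and a hypersensitive GLP-1R were plated 12 h at 37 °C and exposed to compounds for 4-6 hr at 37 °C, 5% CO2. Luminescence was read 12 min after adding detection reagent.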

[26] = qHTS of Nrf2 Activators: LOPAC Validation (AID 624149)
Method in brief: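 Following overnight seeding in 5% FBS OPTI-MEM, AREc32_Fluc cells receive compounds for a 24 hr incubation at 37 deg C with 5% CO2. Steady-Glo is added, and after 30 min at RT luminescence is recorded.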

[27] = HTS Assay for Allosteric Antagonists of the Human D2 Dopamine Receptor: Hit Validation in HTRF (AID 624455);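 note: stable D1 dopamine receptor cell line scored for blocking the D1 response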
Method in brief: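 Validation of hits used D1 receptor stably expressed in cells with HTRF detection of response inhibition; origin screen measured calcium flux following EC80 dopamine in a force-coupled, inducible Hek293 Trex D2 cell line.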

[28] = qHTS for compounds that reverse cellular toxicity of Amyloid beta (A-beta) peptide in yeast: LOPAC Validation Assay (AID 720559)
Method in brief: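 Yeast cells expressing toxic A-beta were combined with pinned compounds in growth medium and incubated 48 hr at 30 C. Growth was read as absorbance at 600 nm and normalized to DMSO and to an equimolar FeCl3/clioquinol positive control.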

What does the source list for `C[C@H](Cc1ccccc1)Nc1ncnc2c1ncn2[C@@H]1O[C@H](CO)[C@@H](O)[C@H]1O`?
outcome [1]: inactive; outcome [2]: inactive; Potency [3]: inactive; Potency [4]: inactive; Potency [5]: inactive; outcome [6]: inactive; Potency [7]: inactive; outcome [8]: inactive; Potency [9]: inactive; Potency [10]: inactive; Potency [11]: inactive; outcome [12]: inactive; outcome [13]: inactive; outcome [14]: inactive; outcome [15]: inactive; outcome [16]: inactive; viability change [16]: 6.66%; Potency [17]: inactive; Potency [18]: inactive; outcome [19]: inactive; Potency [20]: inactive; Potency [21]: inactive; Potency [22]: inactive; Potency [23]: inactive; outcome [24]: inactive; outcome [25]: inactive; outcome [26]: inactive; outcome [27]: inactive; outcome [28]: inactive
